In all, about 420,000 compounds went through this assay and about 50,000 (12%) were called active. A call without a number means that no potency is given here. Roughly 26% stayed inconclusive and do not appear here. Calls follow the shape of the dose curve; as a rule, active = well fitted inhibition curve with a large enough effect; inconclusive = small, poorly fitted or top-dose-only effect; inactive = flat fitted curve, though single readings scatter. Many of the other results were omitted from the sample, so actives are more common in it than they were.
Experiment: qHTS for Inhibitors of human tyrosyl-DNA phosphodiesterase 1 (TDP1): qHTS in cells in presence of CPT; also: nearly all actives have a fitted effect of over 55% in size
Settings: chicken DT40 Tdp1-/-;hTDP1 cells + 20 nM CPT, ATP luminescence, 48 h; series mostly up to 46.2 µM
Procedure, shortened: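 Chicken DT40 Tdp1-/- cells stably complemented with human TDP1 were seeded at 400 cells/well in medium containing 20 nM camptothecin, exposed to pin-transferred compounds, and grown at 37 °C for at least 48 hr. Viability was read as ATP luminescence.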
In the case of `CCN(C(=O)CSc1ncnc2sccc12)c1c(N)n(Cc2ccccc2)c(=O)[nH]c1=O`, the Potency is reported as “inactive”.
With `COc1ccc(CCN2CC(C(=O)OCC(=O)NCc3ccccc3Cl)CC2=O)cc1OC` (centres undefined) the Potency was “inactive”.
With `Cc1ccc(C(=O)NCC(=O)OCc2nnc(-c3ccccc3)o2)cc1` the Potency was “inactive”.
In the case of `CCOC(=O)[C@H]1[C@H]2COc3ccc(OC)cc3[C@@H]2N2C(=O)c3ccc(F)cc3NC(=O)[C@@]12C`, the Potency is reported as “inactive”.
In the case of `CN(CCc1ccccc1)C(=O)c1cccc(NC(=O)Cc2cccc(NC(=O)C3CCCN(C(=O)CCc4ccccc4)C3)c2)c1` (centres undefined), the Potency is reported as 14.6 µM (active).
With `CC(=O)Nc1ccc(S(=O)(=O)NCC2CCC(C(=O)NCCc3ccccc3)CC2)cc1` (centres undefined) the Potency was “inactive”.
For `COCCNc1nc(-n2nc(C)cc2C)nc2sc3c(c12)CCCC3`, the Potency was 3.66 µM (active).
For `COc1ccccc1NC1=NC2(CCCC2)N=C(N)N1`, the Potency was “inactive”.
With `Cc1c(Cl)cccc1NC(=S)NCc1ccc2c(c1)OCO2` the Potency was “inactive”.
In the case of `CCC(=O)Nc1ccc2c(c1)nc(CCN1CCN(c3ccccn3)CC1)n2C`, the Potency is reported as “inactive”.
In the case of `Fc1ccc(-c2ccc(NCCN3CCOCC3)nn2)cc1`, the Potency is reported as “inactive”.
For `CCOC(=O)c1cnn2c(SC)ncnc12`, the Potency was “inactive”.
With `COc1ccc(NC(=O)C2(C)Cc3c(-c4ccc(C(N)=O)cc4)ccnc3O2)cc1` (centres undefined) the Potency was “inactive”.
In the case of `CC(=O)NC12CC3CC(C1)CC(C(=O)N1CCN(C(=O)c4ccco4)CC1)(C3)C2`, the Potency is reported as “inactive”.
For `CC(C)(O)CCC(O)[C@@](C)(O)C1CC[C@]2(O)C3=CC(=O)C4CC(O)C(O)C[C@]4(C)C3CC[C@]12C` (some centres undefined), the Potency was “inactive”.
For `Cc1cc(C)c(S(=O)(=O)NCC(c2ccc3c(c2)OCO3)N2CCOCC2)c(C)c1` (centres undefined), the Potency was “inactive”.
For `CCNC(=O)c1cccc(NC(=O)C2CC(=O)N(CCc3ccccc3)C2)c1` (centres undefined), the Potency was “inactive”.
With `CC(NC(=O)CCc1cn(Cc2ccccc2Cl)c2ccccc12)c1ccccc1` (centres undefined) the Potency was 20.6 µM (active).
For `O=C(NCCC1CCCCN1S(=O)(=O)c1ccc(Cl)cc1)C(=O)NCc1ccco1` (centres undefined), the Potency was 16.4 µM (active).
In the case of `CC(=O)Nc1cc(C(=O)O)ccc1S(=O)(=O)c1ccc(Cl)cc1`, the Potency is reported as “inactive”.
For `COc1ccc(C(=O)COC(=O)c2ccc3ccccc3n2)cc1`, the Potency was 20.6 µM (active).
With `Cc1ccc(S(=O)(=O)NC(=O)Nc2nc(-c3ccc(F)c(F)c3)cs2)cc1` the Potency was “inactive”.
For `Cn1c(=O)n(C)c2cc(S(=O)(=O)Nc3ccc(F)cc3)ccc21`, the Potency was 16.4 µM (active).
In the case of `CCOc1ccc(N(CC(=O)NCCc2ccc(F)cc2)S(=O)(=O)c2ccccc2)cc1`, the Potency is reported as 20.6 µM (active).
In the case of `CC1CCCC(NC(=O)COC(=O)[C@@H]2CC(O)CN2S(=O)(=O)c2ccc3c(c2)OCCO3)C1C` (some centres undefined), the Potency is reported as “inactive”.
With `Cc1ccc(S(=O)(=O)n2nc(OC(=O)C(C)(C)C)cc2N)cc1` the Potency was “inactive”.
In the case of `COc1ccccc1OCC(O)CN1CCOCC1` (centres undefined), the Potency is reported as “inactive”.
With `O=C1Nc2ccccc2NC(c2ccc3c(c2)OCO3)=C1N(Cc1ccc(F)cc1)C(=O)c1ccco1` the Potency was 16.4 µM (active).
In the case of `Cc1cc(=O)n2[nH]c(-c3cccc(Cl)c3)cc2n1`, the Potency is reported as 18.4 µM (active).
For `COc1ccc([C@H]2N[C@]3(CCCN(CC4CCCCC4)C3=O)[C@H]3C(=O)N(C)C(=O)[C@@H]23)cc1`, the Potency was “inactive”.
For `COc1ccc(-c2c(C(C)=O)c(C)nc3sc4c(=O)n(-c5ccc(C)cc5)nnc4c23)cc1`, the Potency was “inactive”.
In the case of `O=C(Nn1cnnc1)c1ccc([N+](=O)[O-])cc1`, the Potency is reported as “inactive”.
For `O=C(Oc1ccc([N+](=O)[O-])cc1)c1ccc2ccccc2n1`, the Potency was “inactive”.
With `CNS(=O)(=O)c1ccc2c(c1)[nH]c(=S)n2C` the Potency was “inactive”.
With `Cc1cc2c(cc1C)N(Cc1ccccc1)C1=NCCCN12` the Potency was 13 µM (active).
For `CC1(C)O[C@@H]2[C@H](O1)[C@@H](CO)O[C@H]2n1c(N2CCCCC2)nc2c(N)ncnc21`, the Potency was “inactive”.
In the case of `CCCNC(=O)C[C@@H]1CC[C@@H]2[C@H](COC[C@H](O)CN2C(=O)c2cc(Cl)cc(Cl)c2)O1`, the Potency is reported as “inactive”.
With `CCOC(=O)/C=C/CN(C(=O)OC(C)(C)C)S(=O)(=O)N1CC=CC1` the Potency was “inactive”.
For `CC1=C(C(=O)OC2CCCCC2)C(c2cccnc2)n2ncnc2N1` (centres undefined), the Potency was 14.6 µM (active).
For `O=C(Cn1cnc2cc([N+](=O)[O-])ccc2c1=O)NC(=O)NCc1ccccc1`, the Potency was “inactive”.
For `CCC1(CC)NC(=O)N(CC(=O)OCC(=O)Nc2ccc(C(F)(F)F)cc2)C1=O`, the Potency was “inactive”.
For `COCCCNC(=O)Cc1ccc(-n2c(C)nc3cccnc32)cc1`, the Potency was “inactive”.
For `CCOc1ccc(CCNC(=O)CN(c2ccc(C)cc2)S(=O)(=O)N(C)C)cc1OCC`, the Potency was “inactive”.
In the case of `C=CCc1ccc(OCC(O)CN2CCN(Cc3ccccc3)CC2)c(OC)c1` (centres undefined), the Potency is reported as “inactive”.
In the case of `COc1nc(NC2CCCCC2)nc(N2CCCCCC2)n1`, the Potency is reported as 22.4 µM (active).
For `COc1cc(C=O)ccc1Oc1nnnn1-c1ccccc1`, the Potency was “inactive”.
In the case of `Cc1cc(S(=O)(=O)Nc2ccc(C(=O)NCC(c3ccco3)N3CCCC3)cc2)ccc1F` (centres undefined), the Potency is reported as “inactive”.
With `CCC(=O)N1CCc2cc(Br)cc(S(=O)(=O)CCC(=O)N3CCN(c4ccc(F)cc4)CC3)c21` the Potency was 20.6 µM (active).
For `Cc1ccc(-c2nc(=N)sn2Cc2ccccc2)cc1`, the Potency was 4.47 µM (active).
For `COc1ccc(C2=NN(c3nc4ccccc4s3)C(=O)C2)cc1`, the Potency was 20.6 µM (active).
For `COCCn1c(=O)[nH]c(=O)c2cc(C(=O)c3cc(OC)ccc3O)cnc21`, the Potency was “inactive”.
For `COc1ccccc1NC(=O)CSC1=Nc2ccccc2C2=NC(CC(=O)NCc3cccs3)C(=O)N12` (centres undefined), the Potency was 20.6 µM (active).
For `CC1CCN(C(=O)COC(=O)CCC(=O)c2cccs2)CC1`, the Potency was “inactive”.
In the case of `O=C(Nc1nnc(SCc2c(Cl)cccc2Cl)s1)c1cccc([N+](=O)[O-])c1`, the Potency is reported as “inactive”.
For `CCc1cccc(NC(=O)C2CCCN(S(=O)(=O)c3ccc4[nH]c(=O)ccc4c3)C2)c1` (centres undefined), the Potency was “inactive”.
In the case of `CCc1[nH]nc(C(=O)N2CCCC(CNS(=O)(=O)c3cccs3)C2)c1C` (centres undefined), the Potency is reported as “inactive”.
For `Clc1cccc(Cl)c1Cn1nnc(-c2cccs2)n1`, the Potency was “inactive”.
In the case of `CC1(C)O[C@@H]2[C@H](O1)[C@@H](COS(=O)(=O)O)O[C@H]2n1ccc(=O)[nH]c1=O`, the Potency is reported as “inactive”.
With `O=C(NNC(=O)c1cccc(S(=O)(=O)Nc2ccc(Cl)cc2)c1)c1ccc(=O)[nH]c1` the Potency was “inactive”.
In the case of `Nc1nc(N)c(N=O)c(N)n1`, the Potency is reported as “inactive”.
With `O=C(CCCN1C(=O)c2ccccc2C1=O)Oc1ccc(Cl)cc1` the Potency was “inactive”.
In the case of `O=C(COc1ccc2c(C(F)(F)F)cc(=O)oc2c1)Nc1ccc2c(c1)OCCO2`, the Potency is reported as “inactive”.
For `O=C(CCN1C(=O)c2ccncc2C1=O)Nc1cc(F)ccc1F`, the Potency was “inactive”.
In the case of `O=C(NCCc1ccccc1)c1cnc2sc(N3CCCC3)nn2c1=O`, the Potency is reported as 16.4 µM (active).
For `CCOc1ccc(CCN2C(=O)C(=O)N([C@@H](CC(C)C)CN3CCC[C@H]3CN3C(=O)C(=O)NC[C@@H]3Cc3ccccc3)C[C@@H]2CC(C)C)cc1`, the Potency was “inactive”.
With `COc1ccc2nc(N3CCN(C(=O)c4ccc([N+](=O)[O-])o4)CC3)sc2c1` the Potency was 14.6 µM (active).
For `COCCN1C=C2C(=O)C(C)(OC(=O)C3CCCC3)C(=O)C=C2C=C1c1ccsc1` (centres undefined), the Potency was “inactive”.
With `O=C(NC1=CC(=O)c2ccccc2C1=O)c1ccccc1` the Potency was 0.651 µM (active).
For `Cc1cnc(CNc2ncncc2-c2ccccc2Cl)cn1`, the Potency was “inactive”.
For `O=C(c1c(F)cccc1Cl)N1CCN(c2ccccn2)CC1`, the Potency was “inactive”.
For `COc1cc(/C=C2\C(=N)N3N=C(CC(=O)N4CCOCC4)SC3=NC2=O)cc(OC)c1OC`, the Potency was “inactive”.
With `Cc1ccccc1N1CC(C(=O)Nc2ccc3c(c2)OCO3)CC1=O` (centres undefined) the Potency was “inactive”.
With `Cc1ccc(C(=O)CN2C(=O)NC3(CCOc4ccccc43)C2=O)s1` (centres undefined) the Potency was “inactive”.
With `C=CCN(c1ccc(Cl)cc1)S(=O)(=O)c1cccc(C(=O)OCC(=O)N(C)C)c1` the Potency was “inactive”.
With `Cc1ccc(S(=O)(=O)/N=C2\C=C(NS(=O)(=O)c3ccc(C)cc3)C(=O)c3ccccc32)cc1` the Potency was 23.1 µM (active).
In the case of `COc1ccc(-c2nn(-c3ccccc3)cc2/C=C\C(=O)Nc2ccc(C(=O)O)cc2)cc1`, the Potency is reported as 23.1 µM (active).
With `N#Cc1ccc(-c2cccs2)nc1SCc1ccc(Br)cc1` the Potency was “inactive”.
In the case of `N#Cc1ccc(S(=O)(=O)NCC(=O)OCC(=O)NCCc2ccccc2)cc1`, the Potency is reported as “inactive”.
In the case of `CCc1ccc(C(=O)OCC(=O)NCC(F)(F)F)cc1`, the Potency is reported as “inactive”.
With `C[C@@H]1CN([C@H](C)CO)C(=O)c2cc(NC(=O)NC3CCCCC3)ccc2O[C@H]1CN(C)S(C)(=O)=O` the Potency was “inactive”.
For `Cc1ccccc1NC(=O)Cc1nc(COC(=O)CNC(=O)c2ccc(Cl)cc2Cl)cs1`, the Potency was “inactive”.
With `Cc1ccc(O)c(NC(=O)c2cc(-c3ccc(F)cc3)no2)c1` the Potency was “inactive”.
With `COc1ccc(CN2CCOc3c(cc(-c4ncc(C(F)(F)F)cc4Cl)cc3OCC3CCCO3)C2)c(O)c1` (centres undefined) the Potency was “inactive”.
For `COc1ccc(NC(=O)CSc2nnc(-c3ccccc3F)n2C2CC2)cc1S(N)(=O)=O`, the Potency was “inactive”.
In the case of `O=S(=O)(Nc1ncnc2sccc12)c1cccc(F)c1`, the Potency is reported as “inactive”.
For `CCOC(=O)NC(=O)CSc1nnc(SCCC(=O)O)s1`, the Potency was “inactive”.
For `CC(C)CC(O)C1CCN(C(=O)CCc2nnc(-c3ccc4c(c3)OCO4)o2)CC1` (centres undefined), the Potency was “inactive”.
In the case of `CCOC(=O)C1(Cc2cccc(OC)c2)CCCN(S(=O)(=O)c2cccnc2)C1` (centres undefined), the Potency is reported as “inactive”.
In the case of `Cc1ccn2c(-c3csc(Nc4ccc(C(=O)O)cc4)n3)c(C)nc2c1`, the Potency is reported as “inactive”.
With `N#Cc1ccc(CN2CCCC3(CCN(C(=O)c4ccco4)CC3)C2)cc1` the Potency was “inactive”.
In the case of `O=C(C1CCN(CC2CCCCC2)CC1)N1CCCC1`, the Potency is reported as “inactive”.
With `CNC(=O)CN1C(=O)c2cccnc2Sc2ccccc21` the Potency was “inactive”.
With `Cc1ccsc1C(=O)NNC(=O)COc1ccc(Br)cc1` the Potency was “inactive”.
In the case of `Cc1nn(CC(=O)NCc2ccccn2)c(C)c1[N+](=O)[O-]`, the Potency is reported as “inactive”.
In the case of `O=C(Nc1cccc(C(F)(F)F)c1)c1cnccn1`, the Potency is reported as “inactive”.
For `COc1ccccc1NC(=O)COC(=O)c1ccccc1SCC(=O)N1CCCC1`, the Potency was “inactive”.
In the case of `O=C(NOCc1ccccc1)c1cccc([N+](=O)[O-])c1`, the Potency is reported as “inactive”.
With `COc1ccccc1C(=O)NCC(=O)OCC(=O)Nc1nnc(-c2ccccc2)o1` the Potency was “inactive”.
In the case of `Cn1c(=O)c2c(nc(SCC(=O)Nc3ccc(F)cc3)n2Cc2ccccc2)n(C)c1=O`, the Potency is reported as 4.61 µM (active).
With `CC(Oc1ccccc1)C(=O)Nc1c2c(nn1-c1ccccc1)CS(=O)C2` (centres undefined) the Potency was “inactive”.
With `O=C(CN1C(=O)NC2(CCCC2)C1=O)Nc1cc(C(F)(F)F)ccc1N1CCOCC1` the Potency was “inactive”.
In the case of `O=C(CSc1cccc[n+]1[O-])c1ccc(-c2ccccc2)cc1`, the Potency is reported as 0.92 µM (active).
With `Cc1ccc(C(=O)NNC(=O)c2ccc3c(c2)OCCO3)cc1` the Potency was “inactive”.
In the case of `O=C(Nc1ccncc1)c1cc(-c2ccccn2)nc2ccc(Br)cc12`, the Potency is reported as “inactive”.

Reference: PubChem BioAssay AID686979 (National Center for Advancing Translational Sciences (NCATS), 2013)
Potency is read from the fitted curve at half-maximal effect.
